Values joined by “and” are separate entries in the source; they are usually repeats but may differ in a detail not shown here. Equal values may be shown once. Results filed as inconclusive are left out. Some compounds were tested as several samples or in several runs, with calls that do not always agree. Active and inactive are the calls of the source. Unless noted, calls come from the whole dose curve; as a rule, active = well fitted curve in the direction sought with a large enough effect; inconclusive = small, poorly fitted or top-dose-only effect, or another doubt; inactive = no such curve, though single readings can be large; an effect the other way counts as inactive or inconclusive.
Columns and labels:
[1] = qHTS Assay for Identifying Gametocytocidal Compounds (AID 743244); note: potency is the fitted concentration of half-maximal effect;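 for max response: % is set by controls: 0 for no effect and ±100 for the full control effect; actives lower the fluorescent signal which means gametocytes are killed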; conditions: P. falciparum 3D7 stage III-V gametocytes, alamarBlue, 72 h; max response: stronger effect = lower value
Procedure, shortened: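 Compounds are pinned into medium, gametocytes (stage III–V, 3D7, 20,000 cells/well) added, and plates held 72 h at 37 °C in 5% CO2. AlamarBlue follows for 24 h before fluorescence reading.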

[2] = qHTS assay for measurement of the activity of small molecule inhibitors on Zika virus induced Caspase-3 activity in human iPSC derived neural progenitor cells (hNPCs) (AID 1224857); conditions: hNPCs ZIKV-induced caspase-3/7, Caspase-Glo luminescence, 6 h; series mostly up to 45.7 µM; note: % of control where 0% means no effect; nearly all actives have a fitted effect of over 65% in size
Procedure, shortened: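 Pretreat hNPCs with compound 1 h; infect ZIKV 2 FFU/cell; 6 h 37 C, 5% CO2; Caspase-Glo 3/7, 30 min RT; luminescence; normalize to no-virus and virus-only wells.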

[3] = qHTS assay for measurement of the activity of small molecule inhibitors on Zika virus induced Caspase-3 activity in human astrocytoma cells (AID 1224859); conditions: SNB-19 ZIKV-induced caspase-3/7, luminescence, 6 h; series mostly up to 45.7 µM;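 note: plate controls were ZIKV-infected untreated cells for no effect and uninfected cells for full effect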
Procedure, shortened: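 Human SNB-19 astrocytoma cells in RPMI 1640 with 10% FBS receive compound one hour ahead of Zika virus at 2 FFU/cell. After 6 h infection, caspase-3/7 activity is detected by Caspase-Glo luminescence.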

[4] = qHTS assay to identify small molecule inhibitors of chordoma cells - UCH-2 (AID 1259356); conditions: UCH-2 chordoma viability, CellTiter-Glo ATP luminescence, 48 h; series mostly up to 46.1 µM; note: % is set by controls: 0 for no effect and ±100 for the full control effect
[5] = target: Atrial natriuretic peptide receptor 1 (Homo sapiens) (UniProt P16066); assay: Natriuretic polypeptide receptor (hNpr1) antagonism - Pilot screen (AID 1347049; calls by dose curve;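 note: agonist-evoked cGMP luminescence read 20 min after hNppA addition; % is set by controls: 0 for no effect and ±100 for the full control effect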); conditions: hNpr1 cells, antagonist mode cGMP read-out; series mostly up to 57.5 µM
Procedure, shortened: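 HEK293 cells co-expressing hNpr1 and the GloSensor pGS-40F cGMP luciferase sensor were preloaded with 2% GloSensor reagent for 2 h. Compounds were added for 30 min at room temperature, then cells were stimulated with 0.1 nM hNppA for 20 min before luminescence readout.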

[6] = P-glycoprotein substrates identified in KB-8-5-11 adenocarcinoma cell line, qHTS therapeutic library screen (AID 1346987); conditions: KB-8-5-11 (P-gp overexpressing) viability, CellTiter-Glo, 72 h; series mostly up to 44.5 µM; note: nearly all actives have a fitted effect of over 65% in size; note: potency is the fitted concentration of half-maximal effect
Procedure, shortened: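 KB-8-5-11: colchicine-selected sub-line of KB-3-1 over-expressing P-gp; assay medium lacked colchicine. 72 h drug exposure at 37 degree C, CellTiter-Glo.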

[7] = Natriuretic polypeptide receptor (hNpr1) antagonism - Pilot counterscreen GloSensor control cell line (AID 1347045; calls by dose curve; note: potency is the fitted concentration of half-maximal effect); conditions: HEK293 cGMP GloSensor cells, SNP-stimulated luminescence, 20 min; series mostly up to 38.3 µM
Procedure, shortened: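 HEK293 cells carrying the GloSensor cGMP sensor (GIP/pGS-40F) were loaded with 2% GloSensor reagent for 2 h, exposed to compounds for 30 min, and then stimulated with 50 uM sodium nitroprusside for 20 min at room temperature.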

[8] = qHTS assay to identify small molecule inhibitors of chordoma cells - UCH-1 (AID 1259355); conditions: UCH-1 chordoma viability, CellTiter-Glo, 48 h, combination, with auranofin plus four topoisomerase inhibitors; series mostly up to 46.1 µM; note: % is set by controls: 0 for no effect and ±100 for the full control effect; nearly all actives have a fitted effect of over 55% in size
Procedure, shortened: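 Luminescent ATP read-out (CellTiter-Glo, 30min at room temperature) measured viability of UCH-1 cells exposed for 48hr to test drugs at 15 concentrations, co-dosed with a five-agent combination of auranofin, camptothecin, doxorubicin, rubitecan and topotecan.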

[9] = qHTS profiling for inhibitors of Plasmodium falciparum (3D7) proliferation (AID 743322; call rule not given here;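 note: infected erythrocytes exposed to compound for 72 h before lysis; 100% = DMSO vehicle wells and 0% = 0.29 µM artemisinin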); conditions: P. falciparum 3D7 proliferation; at 28.7 µM (top of the series) unless noted
Procedure, shortened: (§1)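 Erythrocytes infected with P. falciparum (0.3% parasitemia, 2.5% hematocrit) incubated with compounds 72 h at 37 C, 5% CO2. Lysis with saponin/Triton buffer containing SYBR Green I, overnight at room temperature in the dark; DNA fluorescence (485/535 nm) normalised to 0.29 uM artemisinin and DMSO.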

[10] = qHTS profiling for inhibitors of Plasmodium falciparum (DD2) proliferation (AID 743323; call rule not given here); conditions: lower = more inhibition; at 28.7 µM (top of the series) unless noted
Procedure, shortened: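 P. falciparum Dd2-infected erythrocytes (0.3% parasitemia, 2.5% hematocrit) exposed 72 h at 37 C, 5% CO2. Lysis with SYBR Green, overnight at room temperature, fluorescence 485/535 nm; normalized to 0.29 uM artemisinin and DMSO.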

[11] = qHTS assay for cell viability of HEK293 cells (AID 743288); conditions: ATP luminescence (CellTiter-Glo), 18 h; max response: stronger effect = lower value; note: nearly all actives have a fitted effect of over 50% in size; note: potency is the fitted concentration of half-maximal effect; for max response: % is set by controls: 0 for no effect and ±100 for the full control effect
Procedure, shortened: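 Total intracellular ATP, measured with a luciferase-coupled reagent, indicates the number of viable HEK293 cells. Exposure to test chemicals lasts 18 h at 37 C in 1,536-well format at 2,000 cells/well.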

[12] = qHTS profiling for inhibitors of Plasmodium falciparum (HB3) proliferation (AID 743324); conditions: Plasmodium falciparum HB3 blood-stage proliferation; at 28.7 µM (top of the series);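 note: 100% = DMSO vehicle wells and 0% = artemisinin-treated control wells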
Procedure, shortened: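 P. falciparum HB3 grown in erythrocytes (0.3% parasitemia, 2.5% hematocrit final) with compound for 72 h at 37 C, 5% CO2. Parasite DNA detected by SYBR Green after saponin/triton lysis overnight; normalized to 0.29 uM artemisinin and DMSO.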

[13] = qHTS profiling of the MIPE4 collection as inhibitors of Plasmodium falciparum (3D7) proliferation (AID 743344; call rule not given here;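 note: scaled between DMSO vehicle wells and 0.29 µM artemisinin as full inhibition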); conditions: P. falciparum 3D7 in erythrocytes, SYBR Green DNA fluorescence, 72 h; at 28.5 µM (top of the series)
Procedure, shortened: as §1

[14] = qHTS profiling of the MIPE4 collection as inhibitors of Plasmodium falciparum (DD2) proliferation (AID 743345; call rule not given here); conditions: P. falciparum Dd2 in erythrocytes, SYBR Green DNA, 72 h; at 28.5 µM (top of the series)
Procedure, shortened: as §1

[15] = qHTS profiling of the MIPE4 collection as inhibitors of Plasmodium falciparum (DD2) proliferation (Rep 2) (AID 743346; call rule not given here); conditions: P. falciparum Dd2 in erythrocytes, SYBR Green DNA, 72 h; at 28.5 µM (top of the series)
Procedure, shortened: as §1

[16] = qHTS profiling of the MIPE4 collection as inhibitors of Plasmodium falciparum (HB3) proliferation (AID 743347; call rule not given here;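 note: plate controls were DMSO vehicle wells for no effect and artemisinin wells for full effect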); conditions: P. falciparum HB3 in erythrocytes, SYBR Green DNA, 72 h; at 28.5 µM (top of the series)
Procedure, shortened: as §1

Sequence of Atrial natriuretic peptide receptor 1 (Homo sapiens) (P16066 whole entry, looked up): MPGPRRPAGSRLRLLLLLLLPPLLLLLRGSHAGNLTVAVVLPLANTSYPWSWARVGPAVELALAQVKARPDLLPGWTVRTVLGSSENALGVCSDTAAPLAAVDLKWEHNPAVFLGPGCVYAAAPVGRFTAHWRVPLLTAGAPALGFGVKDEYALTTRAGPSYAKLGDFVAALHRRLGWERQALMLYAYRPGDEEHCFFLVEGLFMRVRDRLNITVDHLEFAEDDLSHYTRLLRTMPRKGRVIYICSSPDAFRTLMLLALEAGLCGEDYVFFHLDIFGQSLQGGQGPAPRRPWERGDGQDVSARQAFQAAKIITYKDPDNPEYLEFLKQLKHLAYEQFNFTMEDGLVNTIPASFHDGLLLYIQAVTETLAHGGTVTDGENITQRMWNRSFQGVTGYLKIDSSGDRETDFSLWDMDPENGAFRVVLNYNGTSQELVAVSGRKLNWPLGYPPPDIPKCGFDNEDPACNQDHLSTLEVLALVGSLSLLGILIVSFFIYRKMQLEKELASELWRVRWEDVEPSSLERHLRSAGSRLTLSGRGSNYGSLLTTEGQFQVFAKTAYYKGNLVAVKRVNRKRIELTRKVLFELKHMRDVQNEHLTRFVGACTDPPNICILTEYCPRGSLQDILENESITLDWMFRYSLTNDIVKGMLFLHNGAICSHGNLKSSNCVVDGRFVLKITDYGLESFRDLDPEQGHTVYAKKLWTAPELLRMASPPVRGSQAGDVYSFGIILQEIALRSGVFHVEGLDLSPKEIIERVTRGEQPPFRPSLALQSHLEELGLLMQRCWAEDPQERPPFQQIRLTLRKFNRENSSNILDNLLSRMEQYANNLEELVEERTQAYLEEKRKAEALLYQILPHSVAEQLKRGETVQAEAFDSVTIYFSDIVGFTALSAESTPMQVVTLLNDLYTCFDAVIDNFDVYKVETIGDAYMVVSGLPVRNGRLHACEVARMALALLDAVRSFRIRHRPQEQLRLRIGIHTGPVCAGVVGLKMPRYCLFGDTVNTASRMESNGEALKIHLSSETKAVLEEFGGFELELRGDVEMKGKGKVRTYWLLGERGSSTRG

O=C(CCCN1CCC(O)(c2cccc(C(F)(F)F)c2)CC1)c1ccc(F)cc1
inactive: max response [1] 20% | outcome [2] | outcome [3] | Potency [4] | Potency [5]

CN(C)[C@@H]1C(=O)C(C(N)=O)=C(O)[C@@]2(O)C(=O)C3=C(O)c4c(O)ccc(Cl)c4[C@@H](O)[C@H]3C[C@@H]12
inactive: max response [1] -7.62% and 22.4% | outcome [2] | outcome [3] | Potency [4] | Potency [6] | Potency [7] | Potency [5]

Cc1nc2c([nH]1)c(=O)n(C)c(=O)n2Cc1ccco1
inactive: max response [1] -4.35% and 2.16% | outcome [2] | outcome [3] | Potency [4] | Potency [6] | Potency [7] | Potency [5]

O=C1CC2(CCCC2)CC(=O)N1CCCCN1CCN(c2ncccn2)CC1
inactive: outcome [3] | Potency [8] | Potency [4] | Potency [7] | Potency [5]
active: Potency [6] 9.2 µM

NS(=O)(=O)c1cc2c(cc1Cl)NC(C1CC3C=CC1C3)NS2(=O)=O (configuration not stated)
inactive: max response [1] -0.791% and -20.2% | outcome [2] | outcome [3] | Potency [4] | Potency [6] | Potency [7]

CCNC(=O)N1CCN(CCCC(c2ccc(F)cc2)c2ccc(F)cc2)CC1
inactive: max response [1] -23% and -10.4% | outcome [2] | outcome [3] | Potency [4]
active: Potency [6] 16.4 µM | Potency [7] 11.7 µM

NC(=O)c1cn(Cc2c(F)cccc2F)nn1
inactive: max response [1] 3.65% and -7.75% | outcome [2] | outcome [3] | Potency [4] | Potency [6] | Potency [7] | Potency [5]

CCn1ccnc1CC1COc2ccccc2O1 (configuration not stated)
inactive: max response [1] 13.9% and 11.7% | outcome [2] | outcome [3] | Potency [4] | Potency [6] | Potency [7] | Potency [5]

C=CCc1ccccc1OCC(O)CNC(C)C (configuration not stated)
inactive: max response [1] 17.2% | outcome [2] | outcome [3] | Potency [4] | Potency [6] | Potency [7] | Potency [5]

Cc1cccc(C)c1NC(=O)C(C)N (configuration not stated)
99.5% [at 9.63 µM]: activity, percent of control [10]
inactive: max response [1] 6.83% and 24.8% | outcome [2] | outcome [3] | Potency [4] | Potency [7] | Potency [5]
92.4% [at 9.63 µM]: remaining parasite growth % (stronger effect = lower value) [9]

Cc1scc2c1N(C(=O)CN1CCN(C)CC1)c1ccccc1NC2=O
inactive: max response [1] 11.1% and 13% | outcome [3] | Potency [8] | Potency [4] | Potency [6] | Potency [7] | Potency [5]

CCc1c(C)[nH]c2c1C(=O)C(CN1CCOCC1)CC2 (configuration not stated)
inactive: max response [1] 2.02% and 26.2% | outcome [2] | outcome [3] | Potency [4] | Potency [6] | Potency [7] | Potency [5]

CC[N+](C)(C)c1cccc(O)c1
inactive: max response [1] 22.6% and 18% | outcome [2] | outcome [3] | Potency [4] | Potency [7] | Potency [5]

CCCC(C(=O)OCCN(CC)CC)(c1ccccc1)c1ccccc1
inactive: max response [1] -0.916% | outcome [2] | outcome [3] | Potency [4] | Potency [7] | Potency [5]
active: Potency [6] 13 µM

CCn1cc(C(=O)O)c(=O)c2cc3c(cc21)OCO3
inactive: max response [1] -6.25% and -3.93% | outcome [3] | Potency [8] | Potency [4] | Potency [6] | Potency [7] | Potency [5]

OCCN1CCN(CCCN2c3ccccc3C=Cc3ccccc32)CC1
inactive: max response [1] -7.06% and 7.36% | outcome [2] | outcome [3] | Potency [7]
active: Potency [1] 11.2 µM

CC(C)(Oc1ccc(CCNC(=O)c2ccc(Cl)cc2)cc1)C(=O)O
inactive: max response [1] 5.91% and 17.9% | max response [11] -0.154% | outcome [2] | outcome [3] | Potency [4] | Potency [6] | Potency [7] | Potency [5]

CN1CCN(C2=Nc3ccccc3Oc3ccc(Cl)cc32)CC1
inactive: max response [1] 15.1% and -7.99% | outcome [3] | Potency [8] | Potency [4] | Potency [7]

CN(C)CC/C=C1\c2ccccc2COc2ccccc21
49.5% [at 9.63 µM]: activity, percent of control [10]
96.2% [at 9.63 µM]: remaining parasite growth % (stronger effect = lower value) [9]
inactive: max response [1] 1.05% and 7.48% | outcome [3] | Potency [8] | Potency [4] | Potency [7] | Potency [5]

O=c1[nH]c(=O)n([C@H]2C[C@H](O)[C@@H](CO)O2)cc1Br
inactive: max response [1] 2.92% and 14.4% | max response [11] -7.4% | outcome [3] | Potency [4] | Potency [6] | Potency [7] | Potency [5]

C(=C\c1ccccc1)/CN1CCN(C(c2ccccc2)c2ccccc2)CC1
inactive: max response [1] -4.21% and 5.87% | outcome [3] | Potency [8] | Potency [4] | Potency [6] | Potency [7]

NC(N)=N/N=C/c1c(Cl)cccc1Cl
inactive: outcome [3] | Potency [8] | Potency [4] | Potency [7] | Potency [5]

CCn1nc(C(=O)O)c(=O)c2cc3c(cc21)OCO3
inactive: max response [1] 3.16% and -5.51% | outcome [3] | Potency [8] | Potency [4] | Potency [7] | Potency [5]

NC/C=C/C(=O)O
inactive: max response [1] 18.4% and 29.6% | outcome [3] | Potency [8] | Potency [4] | Potency [6] | Potency [7] | Potency [5]

COC(=O)[C@H]1[C@H]2C[C@@H]3c4[nH]c5cc(OC)ccc5c4CCN3C[C@H]2C[C@@H](OC(=O)c2cc(OC)c(OC)c(OC)c2)[C@@H]1OC
inactive: outcome [3] | Potency [8] | Potency [4] | Potency [6] | Potency [7]
active: Potency [11] 39.8 µM

CCCCCCCC/C=C\CCCCCCCC(=O)NCc1ccc(O)c(OC)c1
inactive: max response [1] 0.654% and 9.43% | outcome [3] | Potency [4] | Potency [6] | Potency [7] | Potency [5]

CN1C[C@H](C(=O)N[C@]2(C)O[C@@]3(O)[C@@H]4CCCN4C(=O)[C@H](Cc4ccccc4)N3C2=O)C[C@@H]2c3cccc4[nH]cc(c34)C[C@H]21
5.6%: growth, % of control [16]
5.44%: parasite growth, % of DMSO control [13]
inactive: outcome [3] | Potency [4] | Potency [6] | Potency [7] | Potency [5]
-0.39%: remaining parasite growth % (stronger effect = lower value) [9]
0.0095%: activity, percent of control [10]
11.7%: parasite growth, % of control (lower = inhibition) [15]
-1.27%: remaining proliferation (% of control), lower = more inhibition [12]
7.94%: parasite growth remaining, % of DMSO control (lower = more inhibition) [14]

COC(=O)C1=C(C)NC(C)=C(C(=O)OCCN(C)Cc2ccccc2)C1c1cccc([N+](=O)[O-])c1 (configuration not stated)
inactive: outcome [3] | Potency [8] | Potency [4]
active: Potency [7] 16.5 µM

NC(=O)N1c2ccccc2C=Cc2ccccc21
inactive: max response [1] -9.6% and 15.5% | max response [11] -11.6% and -13.8% | outcome [3] | Potency [4] | Potency [6] | Potency [5]

CC(=O)[C@@]1(O)CC[C@H]2[C@@H]3CCC4=CC(=O)CC[C@]4(C)[C@H]3CC[C@@]21C
inactive: max response [1] 5.26% and 15.8% | max response [11] -17.3% | outcome [3] | Potency [4] | Potency [6] | Potency [7]

— PubChem BioAssay (NCATS)
